# Experiments:
# Format in all cases: functional
# [1] = target: Solute carrier family 2, facilitated glucose transporter member 1 (Homo sapiens) (UniProt P11166); experiment: ST_JUDE_LEISH: Cytotoxicity at 2uM final concentration against transgenic Leishmania Mexicana promastigotes LmGLUT1 that are glucose transport deficient and complemented with the human glucose transporter GLUT1. Activity is measured by DNA content using SYBR green in vitro
# [2] = target: Hexose transporter 1 (Plasmodium falciparum) (UniProt O97467); experiment: ST_JUDE_LEISH: Cytotoxicity at 2uM final concentration against transgenic Leishmania Mexicana promastigotes LmPfHT that are glucose transport deficient and complemented with the Plasmodium falciparum hexose transporter. Activity is measured by DNA content using SYBR green in vitro
# [3] = target: Glucose transporter (Leishmania mexicana) (UniProt O61059); experiment: ST_JUDE_LEISH: Cytotoxicity at 2uM final concentration against transgenic Leishmania Mexicana promastigotes LmGT2 that are glucose transport deficient and complemented with the L. Mexicana glucose transporter 2. Activity is measured by DNA content using SYBR green in vitro
# Chain of Solute carrier family 2, facilitated glucose transporter member 1 (Homo sapiens) (P11166 whole entry): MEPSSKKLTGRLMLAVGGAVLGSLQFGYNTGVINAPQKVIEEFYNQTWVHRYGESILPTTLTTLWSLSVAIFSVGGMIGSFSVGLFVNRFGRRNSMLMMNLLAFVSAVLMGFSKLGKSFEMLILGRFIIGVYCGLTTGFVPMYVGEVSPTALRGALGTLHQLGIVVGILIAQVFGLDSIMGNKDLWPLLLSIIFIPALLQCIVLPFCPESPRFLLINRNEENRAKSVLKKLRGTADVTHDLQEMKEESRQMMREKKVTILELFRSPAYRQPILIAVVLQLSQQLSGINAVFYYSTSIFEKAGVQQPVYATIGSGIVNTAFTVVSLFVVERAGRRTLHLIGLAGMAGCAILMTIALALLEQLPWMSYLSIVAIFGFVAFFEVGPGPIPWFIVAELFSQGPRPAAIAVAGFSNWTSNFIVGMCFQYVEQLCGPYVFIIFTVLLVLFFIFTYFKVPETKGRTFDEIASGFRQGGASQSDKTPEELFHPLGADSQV
Compound,inhibition [1] [%],inhibition [2] [%],inhibition [3] [%]
Cc1ccc(NC(=O)c2ccc3ncccc3c2)cc1OC1CCN(C(C)C)C1 (stereo unspecified),8.85,10.2,9.34
CCCCNCc1ccc(-c2nc(CN(CCCn3ccnc3)C(=O)NC3CC3c3ccccc3)cs2)cc1 (stereo unspecified),3.77,3.79,4.29
Fc1ccc(-c2oc(C3CCN(CCc4ccc(-c5noc(=S)[nH]5)cc4)CC3)nc2COCC(F)(F)F)cc1,8.65,7.22,8.14
O=C(Nc1ccc(Cl)cc1)Nc1cccc(CCNCc2ccccc2)c1,0.95,0.57,1.38
O=C(C=Cc1ccc(Cl)c(Cl)c1)NCCCCCN1CCC(CCCNC(=O)/C=C/c2ccccc2)CC1,3.12,2.68,1.62
COc1ccc(C2C(C(=O)Nc3ccccc3)=C(C)Nc3c(C(=O)Nc4ccccc4)cnn32)cc1 (stereo unspecified),2.83,0.21,0.09
Cc1ccc(Cn2nc(N3CCNCC3)ccc2=O)cc1NC(=O)Nc1ccc(-c2ccccc2)cc1,1.5,2.27,-1.04
Cc1ccc(NC(=O)NC2CCN(CCCCCNC(=O)/C=C/c3ccc(Cl)c(Cl)c3)CC2)cc1C,-0.29,-0.57,-1.51
CN1CCC(NCCS(=O)(=O)c2cccc(Nc3ccc(-c4cccc(F)c4)cn3)c2)CC1,0.4,0.91,-0.71
COc1ccc2nc(C)cc(NCc3cccc4ccccc34)c2c1,2.2,3.81,-0.28
CC(=O)c1ccc(NC(=O)Nc2ccc3nccc(N4CCN(C)CC4)c3c2)cc1,1.22,1.77,1.46
COc1ccc(Nc2nccc(N3CCC(NC(=O)c4cccc(NC(C)=O)c4)C3)n2)cc1 (stereo unspecified),0.39,0.61,1.86

# Source: ChEMBL document CHEMBL3433997, “St. Jude Leishmania screening dataset” (2016)
